Experimental data from PubChem BioAssay AID1159580 (chemical genetic matrix, 2015).
Values joined by “and” are separate entries in the source; they are usually repeats but may differ in a detail not shown here. Equal entries are not always repeated. In all, about 5,500 compounds went through this assay and about 2,000 (36%) were called active. About 18% were inconclusive and are not listed. Rule as the data show it: active = normalized growth mostly below about 0.91 (no sharp cut-off); inconclusive = no clear call, values can overlap the other calls; inactive = mostly above about 0.92. Some of the results follow.

Experiment: chemical genetic growth profiling, strain panel (AID 1159580);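 also: tested at 20 µM; growth read once vehicle control cultures reached saturation at 30 °C; 1 = growth at the plate median or of vehicle wells; lower values mean less growth of the strain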
Conditions: growth OD

Measured: normalized growth

COc1cc2c(cc1OC)-c1cc3ccc(OC)c(OC)c3c[n+]1CC2
inactive: S. cerevisiae deletion strains, locus YJR075W, strain HOC1, active compounds read low 0.985 and 1.03 | S. cerevisiae deletion strains, locus YKL009W, strain mrt4, active compounds read low 0.972 and 0.995 | S. cerevisiae deletion strains, locus YKL068W, active compounds read low 0.996 and 1.01 | S. cerevisiae deletion strains, locus YKL085W, strain MDH1 (second series), active compounds read low 0.995 and 0.999 | S. cerevisiae deletion strains, locus YKL085W, strain MDH1, active compounds read low 0.995 and 0.999 | S. cerevisiae deletion strains, locus YKL160W, strain elf1, active compounds read low 0.982 | S. cerevisiae deletion strains, locus YKL190W, strain CNB1, active compounds read low 0.995 and 1.02 | S. cerevisiae deletion strains, locus YKR001C, strain vps1, active compounds read low 0.971 and 1.02 | S. cerevisiae deletion strains, locus YKR026C, strain gcn3, active compounds read low 0.966 | S. cerevisiae deletion strains, locus YKR091W, strain srl3, active compounds read low 0.984 | S. cerevisiae deletion strains, locus YLL001W, strain dnm1, active compounds read low 0.972 | S. cerevisiae deletion strains, locus YLL026W, active compounds read low 0.983 | S. cerevisiae deletion strains, locus YLL041C, strain sdh2, active compounds read low 0.984 | S. cerevisiae deletion strains, locus YLR027C, strain aat2, active compounds read low 0.978 | S. cerevisiae deletion strains, locus YLR039C, strain RIC1, active compounds read low 1 and 0.981 | S. cerevisiae deletion strains, locus YLR058C, strain SHM2, active compounds read low 0.985 and 1.02 | S. cerevisiae deletion strains, locus YLR102C, strain apc9, active compounds read low 0.986 and 1.02 | S. cerevisiae deletion strains, locus YLR113W, strain HOG1, active compounds read low 1.03 | S. cerevisiae deletion strains, locus YLR221C, strain rsa3, active compounds read low 1.01 | S. cerevisiae deletion strains, locus YLR258W, strain gsy2, active compounds read low 1 | S. cerevisiae deletion strains, locus YLR262C, strain YPT6 (second series), active compounds read low 0.969 | S. cerevisiae deletion strains, locus YLR262C, strain YPT6, active compounds read low 1.02 and 0.979 | S. cerevisiae deletion strains, locus YLR268W, strain sec22, active compounds read low 1.01 and 1.04 | S. cerevisiae deletion strains, locus YLR320W, strain mms22, active compounds read low 0.997 | S. cerevisiae deletion strains, locus YLR330W, strain CHS5, active compounds read low 0.991 and 1.01 | S. cerevisiae deletion strains, locus YLR342W, strain FKS1 (second series), active compounds read low 0.978 and 0.987 | S. cerevisiae deletion strains, locus YLR342W, strain FKS1, active compounds read low 0.995 | S. cerevisiae deletion strains, locus YLR357W, strain rsc2, active compounds read low 0.984 | S. cerevisiae deletion strains, locus YLR370C, strain arc18, active compounds read low 0.975 | S. cerevisiae deletion strains, locus YLR371W, strain rom2, active compounds read low 0.978 and 1.01 | S. cerevisiae deletion strains, locus YLR384C, strain iki3, active compounds read low 0.969 | S. cerevisiae deletion strains, locus YLR418C, strain cdc73, active compounds read low 0.994 and 1 | S. cerevisiae deletion strains, locus YML016C, strain PPZ1, active compounds read low 0.982 and 1.01 | S. cerevisiae deletion strains, locus YML032C, strain rad52, active compounds read low 0.972 and 0.998 | S. cerevisiae deletion strains, locus YML120C, strain ndi1, active compounds read low 0.987 | S. cerevisiae deletion strains, locus YML124C, strain tub3, active compounds read low 0.993 and 1.02 | S. cerevisiae deletion strains, locus YMR058W, strain fet3, active compounds read low 0.978 | S. cerevisiae deletion strains, locus YMR078C, strain ctf18, active compounds read low 0.979 and 1.01 | S. cerevisiae deletion strains, locus YMR125W, strain sto1, active compounds read low 0.958 | S. cerevisiae deletion strains, locus YMR129W, active compounds read low 0.985 | S. cerevisiae deletion strains, locus YMR205C, strain PFK2, active compounds read low 0.955 | S. cerevisiae deletion strains, locus YMR223W, strain ubp8, active compounds read low 0.977 and 1.01 | S. cerevisiae deletion strains, locus YMR231W, strain pep5, active compounds read low 1 | S. cerevisiae deletion strains, locus YMR263W, strain SAP30, active compounds read low 0.998 | S. cerevisiae deletion strains, locus YMR307W, strain GAS1, active compounds read low 0.984 and 1.03 | S. cerevisiae deletion strains, locus YNL067W, strain RPL9B, active compounds read low 0.998 and 1.05 | S. cerevisiae deletion strains, locus YNL071W, strain lat1, active compounds read low 0.994 | S. cerevisiae deletion strains, locus YNL128W, strain TEP1, active compounds read low 0.999 | S. cerevisiae deletion strains, locus YNL153C, strain GIM3, active compounds read low 1.01 | S. cerevisiae deletion strains, locus YNL183C, strain NPR1, active compounds read low 0.978 | S. cerevisiae deletion strains, locus YNL209W, strain ssb2, active compounds read low 0.977 | S. cerevisiae deletion strains, locus YNL233W, strain BNI4, active compounds read low 0.981 and 1.03 | S. cerevisiae deletion strains, locus YNL248C, strain rpa49, active compounds read low 0.982 | S. cerevisiae deletion strains, locus YNL250W, strain rad50, active compounds read low 0.989 and 1.02 | S. cerevisiae deletion strains, locus YNL271C, strain bni1, active compounds read low 0.986 and 1.01 | S. cerevisiae deletion strains, locus YNL298W, strain CLA4, active compounds read low 0.995 and 1.02 | S. cerevisiae deletion strains, locus YNL307C, strain MCK1, active compounds read low 0.986 and 1.02 | S. cerevisiae deletion strains, locus YNL322C, strain KRE1 (second series), active compounds read low 0.97 | S. cerevisiae deletion strains, locus YNL322C, strain KRE1, active compounds read low 0.987 and 1.01 | S. cerevisiae deletion strains, locus YNR049C, strain mso1, active compounds read low 0.98 | S. cerevisiae deletion strains, locus YNR052C, strain pop2, active compounds read low 0.995 and 1.02 | S. cerevisiae deletion strains, locus YOL006C, strain TOP1, active compounds read low 1.01 | S. cerevisiae deletion strains, locus YOL012C, strain htz1 0.984 and 1.9 | S. cerevisiae deletion strains, locus YOL147C, strain pex11, active compounds read low 0.991 and 1.01 | S. cerevisiae deletion strains, locus YOR001W, strain rrp6, active compounds read low 0.968 | S. cerevisiae deletion strains, locus YOR061W, strain CKA2, active compounds read low 0.99 and 1 | S. cerevisiae deletion strains, locus YOR069W, strain VPS5, active compounds read low 0.992 and 1.01 | S. cerevisiae deletion strains, locus YOR070C, strain gyp1, active compounds read low 0.986 | S. cerevisiae deletion strains, locus YOR080W, strain dia2, active compounds read low 0.984 | S. cerevisiae deletion strains, locus YOR083W, strain WHI5, active compounds read low 0.999 | S. cerevisiae deletion strains, locus YOR106W, strain vam3, active compounds read low 0.961 | S. cerevisiae deletion strains, locus YOR136W, strain idh2, active compounds read low 0.989 and 1.02 | S. cerevisiae deletion strains, locus YOR144C, strain elg1, active compounds read low 0.989 and 1.01 | S. cerevisiae deletion strains, locus YOR184W, strain ser1, active compounds read low 0.984 and 1 | S. cerevisiae deletion strains, locus YOR231W, strain MKK1, active compounds read low 1.01 | S. cerevisiae deletion strains, locus YOR265W, strain rbl2, active compounds read low 0.973 | S. cerevisiae deletion strains, locus YOR270C, strain vph1, active compounds read low 0.97 | S. cerevisiae deletion strains, locus YOR290C, strain snf2, active compounds read low 0.98 | S. cerevisiae deletion strains, locus YOR316C, strain cot1, active compounds read low 0.986 and 1.01 | S. cerevisiae deletion strains, locus YPL051W, strain arl3, active compounds read low 0.991 | S. cerevisiae deletion strains, locus YPL055C, strain LGE1, active compounds read low 1.03 and 1.02 | S. cerevisiae deletion strains, locus YPL078C, strain atp4, active compounds read low 0.986 | S. cerevisiae deletion strains, locus YPL106C, strain sse1, active compounds read low 0.971 | S. cerevisiae deletion strains, locus YPL240C, strain hsp82, active compounds read low 0.969 | S. cerevisiae deletion strains, locus YPL241C, strain CIN2, active compounds read low 0.995 and 1 | S. cerevisiae deletion strains, locus YPL256C, strain CLN2, active compounds read low 1.03 | S. cerevisiae deletion strains, locus YPR119W, strain clb2, active compounds read low 0.985 and 1.01 | S. cerevisiae deletion strains, locus YPR141C, strain kar3, active compounds read low 0.981 and 1.02 | S. cerevisiae deletion strains, locus YPR163C, strain tif3, active compounds read low 0.992 and 1.03 | S. cerevisiae deletion strains, locus YPR167C, strain met16, active compounds read low 0.983 and 1.01 | S. cerevisiae deletion strains, strain wtn01, active compounds read low 0.972 and 1.03 | S. cerevisiae strains, strain wild type, active compounds read low 0.987
